# From the supplement of paper PMC10121225
# Counter-ions that a name gives are not always drawn.
# Tested on: hN + hpA co-culture (H1 iNGN2 human neurons + human primary astrocytes)
# Assay: presynaptic density (SYNAPSIN1 puncta per MAP2 neurite area), Z-score vs DMSO controls; higher = more presynaptic puncta (synapse-promoting)
# Conditions: 3 µM; 72 h
# 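Further: immunostained co-cultures imaged by high-content microscopy, Z-score per plate against mean and SD of 0.1% DMSO wells, compounds added on differentiation day 18, analysed day 21.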
row,Structure (SMILES),presynaptic density (Z-score)
1,Cc1c(Cl)cccc1Nc1ccccc1C(=O)O [Tolfenamic acid],-0.187
2,O=C(Nc1cccc(Cl)c1)Nc1ncc(CCNc2ncnc3ccsc23)s1 [SNS-314 Mesylate],-0.232
3,NC(=O)N1c2ccccc2CC(=O)c2ccccc21,0.372
4,CCN(CC)CCCC(C)Nc1nc(C)cc(Nc2ccc3nc(C)cc(N)c3c2)n1 (stereo unspecified),-0.607
5,CCCCOc1ccc(C(=O)Nc2ccc(F)cc2F)cc1,0.219
6,COc1cc(N2CCC(N(C)C)CC2)ccc1Nc1ncc(Cl)c(Nc2ccccc2P(C)(C)=O)n1,0.449
7,COc1ccccc1S(=O)(=O)Nc1ccc2c(c1)CN(C)C(=O)N2,0.796
8,CC(C)(C)c1cc(C(C)(C)C)c(NC(=O)c2c[nH]c3ccccc3c2=O)cc1O [Ivacaftor (VX-770)],0.324
9,O=C(Nc1cccc(Nc2ncc(Br)c(NCCc3cnc[nH]3)n2)c1)N1CCCC1,-0.439
10,O=C(O)/C=C/c1ccc(Cn2ccnc2)cc1 [Ozagrel],-0.554
11,Cn1c(N2CCCCS2(=O)=O)nc(C(=O)NCc2ccc(F)cc2)c(O)c1=O,-1.68
12,CCC(CC)CC1(C(=O)Nc2ccccc2SC(=O)C(C)C)CCCCC1 [Dalcetrapib (JTT-705],-0.463
13,COc1cc2/c(=N/c3ccc(Br)cc3F)nc[nH]c2cc1OCC1CCN(C)CC1 [Vandetanib (ZD 6474)],0.993
14,O=C(O)CCc1ccc(NCc2cccc(Oc3ccccc3)c2)cc1 [4-[[(3-Phenoxyphenyl)methyl]amino]benzenepropanoic acid],-0.812
15,CCO[C@@H]1OC(=O)C[C@@H]1NC(=O)[C@@H]1CCCN1C(=O)[C@@H](NC(=O)c1ccc(N)c(Cl)c1)C(C)(C)C,-1.02
16,N#Cc1c(O)c2c(-c3ccc(-c4ccccc4O)cc3)csc2[nH]c1=O,-1.26
17,CN(C)CCc1c[nH]c2ccc(Cn3cncn3)cc12,-0.227
18,CN(C)CCCCC(=O)Nc1ccc(NC(=S)NC(=O)c2ccc(C(C)(C)C)cc2)cc1 [Tenovin-6],-0.671

row,Structure (SMILES),presynaptic density (Z-score)
1,O=C(CCCCCCC(=O)Nc1ccc([C@H]2O[C@@H](CSc3nc(-c4ccccc4)c(-c4ccccc4)o3)C[C@@H](c3ccc(CO)cc3)O2)cc1)NO [Tubacin],0.79
2,CC(C(O)c1ccc(O)cc1)N1CCC(Cc2ccccc2)CC1 (stereo unspecified) [Ifenprodil Tartrate_Selleck],-0.233
3,O=C(NC[C@H]1CN(c2ccc(N3CCOCC3=O)cc2)C(=O)O1)c1ccc(Cl)s1 [Rivaroxaban],-0.11
4,CNC(=O)c1ccccc1Nc1nc(Nc2ccc(N3CCOCC3)cc2OC)ncc1Cl,0.092
5,CC(C)(C)Cn1c(N)nc2ccc(-c3[nH]c(C(C)(C)C)nc3-c3ccc(F)cc3)nc21,0.191
6,Cc1nnc(C(=O)NC(C)(C)c2nc(C(=O)NCc3ccc(F)cc3)c(O)c(=O)n2C)o1 [Raltegravir (MK-0518)],-0.683
7,Cc1cc(C(C)(C)C)c(O)c(C)c1CC1=NCCN1 [Oxymetazoline HCl],-0.235
8,CC(=O)c1cc([N+](=O)[O-])c(Sc2ccc(F)cc2F)s1,0.25
9,COc1cc2c(cc1-c1c(C)noc1C)ncc1[nH]c(=O)n([C@H](C)c3ccccn3)c12 [I-BET 151 hydrochloride],3.55
10,CC(C)[C@H](O)C(=O)N[C@@H](C)C(=O)N[C@@H]1C(=O)N(C)CCc2ccccc21,-0.185
11,OC[C@H]1O[C@@H](c2ccc(Cl)c(Cc3ccc(O[C@H]4CCOC4)cc3)c2)[C@H](O)[C@@H](O)[C@@H]1O,-0.331
12,O=C(Cc1ccc(-c2ccc(OCCN3CCOCC3)cc2)cn1)NCc1ccccc1,-5.26
13,COc1ccc2cccc(CCNC(C)=O)c2c1 [Agomelatine],-0.284
14,Nc1ncnc2c1c(-c1cccc(OCc3ccccc3)c1)cn2C1CC(CN2CCCC2)C1 (stereo unspecified),-1.9
15,COC1CC2CCC(C)C(O)(O2)C(=O)C(=O)N2CCCCC2C(=O)OC(C(C)CC2CCC(OP(C)(C)=O)C(OC)C2)CC(=O)C(C)C=C(C)C(O)C(OC)C(=O)C(C)CC(C)C=CC=CC=C1C (stereo unspecified) [Ridaforolimus (Deforolimus],0.509
16,CCCN[C@H]1CCc2nc(N)sc2C1 [Pramipexole],0.794
17,COc1cccc(-c2cc(F)ccc2C2Cc3nc(N)nc(C)c3C(=O)N2)n1 (stereo unspecified),2.18
18,C[C@@H](NCCCc1cccc(C(F)(F)F)c1)c1cccc2ccccc12 [Cinacalcet HCl],-1.05
